Data as given in the supplement of paper PMC12494721.
Counter-ions that a name gives are not always drawn.

Each molecule was assayed on Klebsiella aerogenes DSM 30053 (assay: fold change of Histamine concentration vs plate DMSO controls (fold change (ratio)); higher = more amine produced, active = hit call of the paper (significant change in both replicates, either direction)). Settings: incubation time: 27 h, anaerobic, 37 °C.
Summary of the method: (§1)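 Each value is the fold change relative to DMSO-only wells on the same plate. Four gut bacterial strains were grown anaerobically in mGAM at 37 °C for 27 h in 80 µL wells, starting at OD 0.1 before a 1:1 dilution, with compounds at 20 µM final (sweeteners 50 µM). Whole cultures were extracted with cold acetonitrile/methanol containing 0.1% formic acid, centrifuged, and amines were quantified by LC–triple-quadrupole MS (dynamic MRM) against external calibration curves with within-batch drift correction. Values are means of 2 biological replicates.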

Fold change of Histamine concentration, active:
CO/N=C(\C(=O)N[C@@H]1C(=O)N2C(C(=O)[O-])=C(C[n+]3cccc4c3CCC4)CS[C@H]12)c1csc(N)n1 [Cefpirome sulfate] (20 µM) 0.122

Fold change of Histamine concentration, inactive:
CC(C)OC(=O)C(C)(C)Oc1ccc(C(=O)c2ccc(Cl)cc2)cc1 [Fenofibrate] (20 µM) 0.941
CN1CCCN=C1/C=C/c1cccc(O)c1 [Oxantel pamoate] (20 µM) 0.924
C[C@H]1C[C@H]2[C@@H]3CCC4=CC(=O)C=C[C@]4(C)[C@@]3(F)[C@@H](O)C[C@]2(C)[C@@]1(O)C(=O)CO [Betamethasone] (20 µM) 0.976
Cc1cc(NS(=O)(=O)c2ccc(N)cc2)no1 [Sulfamethoxazole] (20 µM) 1.12
Fc1ccc(C(c2ccc(F)cc2)N2CCN(C/C=C/c3ccccc3)CC2)cc1 [Flunarizine dihydrochloride] (20 µM) 0.894
CN1CCN(CCCN2c3ccccc3Sc3ccc(S(=O)(=O)N(C)C)cc32)CC1 [Thioproperazine dimesylate] (20 µM) 0.898
Cn1c(=O)c2nc[nH]c2n(C)c1=O [Theophylline monohydrate] (20 µM) 0.952
COC(=O)C1=C(C)NC(C)=C(C(=O)OC)C1c1ccccc1[N+](=O)[O-] [Nifedipine] (20 µM) 1.05
O=C(NCc1ncc(C(F)(F)F)cc1Cl)c1c(Cl)cccc1Cl (20 µM) 1.01
CC(=O)Oc1ccccc1C(=O)Nc1ncc([N+](=O)[O-])s1 [Nitazoxanide] (20 µM) 0.982
CC(=O)CCCCn1c(=O)c2c(ncn2C)n(C)c1=O [Pentoxifylline] (20 µM) 1
CN(C)CCc1c[nH]c2ccc(Cn3cncn3)cc12 [Rizatriptan benzoate] (20 µM) 0.934

These molecules were tested on Clostridium sporogenes DSM 1664 (assay: fold change of Tryptamine concentration vs plate DMSO controls (fold change (ratio)); higher = more amine produced, active = hit call of the paper (significant change in both replicates, either direction)). Settings: incubation time: 27 h, anaerobic, 37 °C.
Summary of the method: as §1

Fold change of Tryptamine concentration, active:
CCn1cc(C(=O)O)c(=O)c2cc(F)c(N3CCNC(C)C3)c(F)c21 (configuration not stated) [Lomefloxacin hydrochloride] (20 µM) 0.0603
CO/N=C(\C(=O)N[C@@H]1C(=O)N2C(C(=O)[O-])=C(C[n+]3cccc4c3CCC4)CS[C@H]12)c1csc(N)n1 [Cefpirome sulfate] (20 µM) 0.0112
CC(=O)Oc1ccccc1C(=O)Nc1ncc([N+](=O)[O-])s1 [Nitazoxanide] (20 µM) 0.0219

Fold change of Tryptamine concentration, inactive:
CNC(=C[N+](=O)[O-])NCCSCc1ccc(CN(C)C)o1 [Ranitidine hydrochloride] (20 µM) 1.05
C/C(O)=C(\C#N)C(=O)Nc1ccc(C(F)(F)F)cc1 [Teriflunomide] (20 µM) 0.946
Cc1ccsc1/C=C/C1=NCCCN1C [Morantel tartrate] (20 µM) 0.936
CCCCOCCOCCOCc1cc2c(cc1CCC)OCO2 (20 µM) 1.03
CC(C)C(=O)Nc1ccc([N+](=O)[O-])c(C(F)(F)F)c1 [Flutamide] (20 µM) 0.961
N=c1nc(N2CCCCC2)cc(N)n1O [Minoxidil] (20 µM) 0.937
C[C@]12CCC3=C4CCC(=O)C=C4CC[C@H]3[C@@H]1CC[C@@]2(O)CC#N [Dienogest] (20 µM) 1.01
CN(Cc1cnc2nc(N)nc(N)c2n1)c1ccc(C(=O)N[C@@H](CCC(=O)O)C(=O)O)cc1 [Amethopterin] (20 µM) 0.975
NC(=O)C1CO1 (configuration not stated) [Glycidamide] (20 µM) 0.935
O=C1[C@H]2CCCC[C@H]2C(=O)N1CCCCN1CCN(c2nsc3ccccc23)CC1 [Perospirone hydrochloride] (20 µM) 1.02
C=C1[C@H](CO)[C@@H](O)C[C@@H]1n1cnc2c(=O)[nH]c(N)nc21 [Entecavir] (20 µM) 0.982
O=c1n(CCCN2CCN(c3cccc(Cl)c3)CC2)nc2ccccn12 [Trazodone hydrochloride] (20 µM) 0.988
CC(=O)Nc1nnc(S(N)(=O)=O)s1 [Acetazolamide] (20 µM) 0.973
CCOC(=O)C1=C(C)NC(C)=C(C(=O)OC)C1c1cccc([N+](=O)[O-])c1 (configuration not stated) [Nitrendipine] (20 µM) 0.947
CCCSS/C(CCO)=C(/C)N(C=O)Cc1cnc(C)nc1N [Prosultiamine] (20 µM) 1.09
CC(C)NCC(O)c1ccc(NS(C)(=O)=O)cc1 (configuration not stated) [Sotalol hydrochloride] (20 µM) 1.03
NC(=O)OCC(O)COc1ccc(Cl)cc1 (configuration not stated) [Chlorphensin carbamate] (20 µM) 0.996
C[C@]12CC[C@H]3[C@@H](CCC4=CC(=O)CC[C@@]43C)[C@@H]1CC[C@@H]2C(=O)CO [Deoxycorticosterone] (20 µM) 0.963
OC(CCCN1CCCCC1)(c1ccccc1)c1ccccc1 [Diphenidol hydrochloride] (20 µM) 1.03
Cc1cccc(Nc2ccncc2S(=O)(=O)NC(=O)NC(C)C)c1 [Torsemide] (20 µM) 1.05
CCN(CC)C(=O)Nc1ccc(OCC(O)CNC(C)(C)C)c(C(C)=O)c1 (configuration not stated) [Celiprolol hydrochloride] (20 µM) 0.988
CC(NCCC(c1ccccc1)c1ccccc1)c1ccccc1 (configuration not stated) [Fendiline hydrochloride] (20 µM) 0.941
Oc1c(I)cc(Cl)c2cccnc12 [Clioquinol] (20 µM) 0.976
CCCCC1=NC2(CCCC2)C(=O)N1Cc1ccc(-c2ccccc2-c2nnn[nH]2)cc1 [Irbesartan] (20 µM) 0.968
CCc1ccc(C(=O)C(C)CN2CCCCC2)cc1 (configuration not stated) [Eperisone Hydrochloride] (20 µM) 1.04
CC(C)OC(=O)C(C)(C)Oc1ccc(C(=O)c2ccc(Cl)cc2)cc1 [Fenofibrate] (20 µM) 1.03
CN1CCCN=C1/C=C/c1cccc(O)c1 [Oxantel pamoate] (20 µM) 1.05
C[C@H]1C[C@H]2[C@@H]3CCC4=CC(=O)C=C[C@]4(C)[C@@]3(F)[C@@H](O)C[C@]2(C)[C@@]1(O)C(=O)CO [Betamethasone] (20 µM) 0.979
Cc1cc(NS(=O)(=O)c2ccc(N)cc2)no1 [Sulfamethoxazole] (20 µM) 0.999
Fc1ccc(C(c2ccc(F)cc2)N2CCN(C/C=C/c3ccccc3)CC2)cc1 [Flunarizine dihydrochloride] (20 µM) 1.05
CN1CCN(CCCN2c3ccccc3Sc3ccc(S(=O)(=O)N(C)C)cc32)CC1 [Thioproperazine dimesylate] (20 µM) 1.03
Cn1c(=O)c2nc[nH]c2n(C)c1=O [Theophylline monohydrate] (20 µM) 1.1
COC(=O)C1=C(C)NC(C)=C(C(=O)OC)C1c1ccccc1[N+](=O)[O-] [Nifedipine] (20 µM) 1.02
O=C(NCc1ncc(C(F)(F)F)cc1Cl)c1c(Cl)cccc1Cl (20 µM) 0.989
CC(=O)CCCCn1c(=O)c2c(ncn2C)n(C)c1=O [Pentoxifylline] (20 µM) 1.03
CN(C)CCc1c[nH]c2ccc(Cn3cncn3)cc12 [Rizatriptan benzoate] (20 µM) 1
